# Bioassay records from PubChem BioAssay.
# Hits are enriched below; roughly 10% of the tested compounds scored in any of these assays.
# BAZ2B block: blocks human BAZ2B; hit rate 4.4% among 360,000; AlphaScreen BAZ2B-H3K14Ac peptide displacement; AID 504333; Q9UIF8; Potency, µM (highest dose often 114 µM), actives largely listed as inhibitors; also: nearly all actives have a fitted effect of over 60% in size
#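 AlphaScreen displacement of biotin-H3(5-23)K14Ac peptide (50 nM final) from BAZ2B (50 nM final) in PBS pH 7.4, 0.01% Tween-20; complex preformed 30 min RT, then compounds (top 110 uM) 30 min RT, beads 20 min dark.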
# JMJD2A Tudor inh: blocks the human JMJD2A Tudor domain; AID 504339; hit rate 4.4% among 390,000; O75164; AlphaScreen JMJD2A-Tudor / H3K4me3 peptide binding; Potency, µM (highest dose often 114 µM), usual class: inhibitors; also: nearly all actives have a fitted effect of over 50% in size
# HP1b binding inh: inhibitors of HP1-beta chromodomain binding to methylated histone tails; P83916; AlphaScreen HP1-beta / biotin-H3K9me3 peptide binding; Potency, µM (top dose mostly 114 µM), most hits filed as inhibitors; hit rate 0.56% among 390,000; AID 540317; also: nearly all actives have a fitted effect of over 70% in size
#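 Compound inhibition of the preformed complex between 50 nM HP1-beta and 50 nM biotinylated H3K9me3 peptide was read by AlphaScreen. Buffer was PBS pH 7.4 with 0.01% Tween-20. Incubations ran 30 min at room temperature, with 10 ug/mL donor/acceptor beads.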
# CtBP-E1A inh: CtBP/E1A binding inhibition; AlphaScreen GST-E1A/His-CtBP binding, 1536-well; hits give low values; activity change, % (no concentration beside the values); hit rate 0.49% among 340,000; AID 651724; in the data active = activity change below about -65%; inconclusive = mostly about -30% to -63%
#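 In 5 uL wells, 23 nL compound meets equimolar GST-E1A and His-CtBP (5X stock 125 nM each) for 2 h, 37 °C. Beads (5X, 50 ug/mL) then 1 h, 37 °C, dark.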
# G9a inh: inhibitors of human histone lysine methyltransferase G9a. G9a H3K9 monomethylation, AlphaScreen, 2 h. Potency, µM (doses to about 102 µM), usual class: inhibitors. Q96KQ7. hit rate 8.8% among 350,000; also: nearly all actives have a fitted effect of over 75% in size
#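 Methyltransferase reactions run at room temperature for 2 h (20 nM enzyme, 500 nM biotin-H3K9 peptide, 20 uM SAM) after a 15 min compound preincubation; product detected by AlphaScreen beads and anti-H3K9me1 antibody.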
# Six1-Eya2 inh: blocks human Six1 binding to Eya2 | Q15475+O00167 | activity change, % (test concentration not listed) | AID 651725 | AlphaScreen GST-Six1/His-Eya2 binding, biochemical; hits give low values | hit rate 0.56% among 360,000; in the data active = activity change below about -65%; inconclusive = mostly about -30% to -63%
#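 AlphaScreen with GST-Six1 and His-Eya2 (5X mix: 250 nM and 500 nM), glutathione donor and nickel acceptor beads; buffer 50 mM Tris pH 8.0, 300 mM NaCl, 1 mM TCEP; 1 h at 37 C in the dark.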
# Numbers stand for hits; 0 = inactive; ? = inconclusive; - = not tested or not shown; [ ] = another dose, or the depositor's remark. Unless noted, calls follow the shape of the dose curve; as a rule, active = well fitted inhibition curve with a large enough effect; inconclusive = small, poorly fitted or top-dose-only effect; inactive = no such curve, though single readings can be large or run the other way.
SMILES,BAZ2B block,JMJD2A Tudor inh,HP1b binding inh,CtBP-E1A inh,G9a inh,Six1-Eya2 inh
O=C(CSc1nnc(-c2ccccc2)n1-c1ccc(Cl)cc1)NNC(=S)Nc1ccccc1,0,0,0,0,10µM,0
COc1cc(O)c(C(CC(=O)N2CCCCC2)c2ccc(N(C)C)cc2)c(OC)c1 (stereo unspecified),?,50.1µM,0,0,?,0
CC(Nc1nc(-c2ccc(F)cc2)cs1)c1nc2cc(Cl)c(Cl)cc2n1CCCO (stereo unspecified),-,0,0,0,-,0
COc1ccc(C(c2c(O)cc(C)n(Cc3ccco3)c2=O)N2CCCCC2)cc1OC (stereo unspecified),0,0,0,-,0,-
CC(C)C(=O)Nc1nc2c(ncn2[C@H]2CC(O)[C@@H](CO)O2)c(=O)[nH]1 (stereo partly specified),-,0,0,-,-,-
CC1CCCC/C1=N/Nc1ccc([N+](=O)[O-])cc1[N+](=O)[O-] (stereo unspecified),?,50µM,0,0,35µM,0
COC(=O)c1ccc(NCCC(=O)O)cc1,0,0,?,0,0,0
COc1ccc(CN=C(C#N)C2=C(O)c3ccccc3C2=O)cc1,0,?,0,-,35.5µM,0
Cc1ccc(Cl)c(OCCCCN2CCC(C)CC2)c1,-,0,0,0,-,0
Cc1ccc(-n2c(C)cc(-c3csc(N)n3)c2C)cc1,56µM,40µM,?,0,5µM,0
O=C(O)c1ccc(S(=O)(=O)c2ccccc2)cc1,0,0,0,0,0[12.7 µM],0
Cc1nc(Nc2ccccc2)sc1C(=O)Nc1ccccc1,0,0,0,0,-,0
CC(C)C(=O)NC(=S)Nc1sc2c(c1C(N)=O)CCCC2,0,?,?,0,3.98µM,0
Oc1ccc2oc3c(c2c1/C=N/n1cnnc1)CCCC3,-,0,0,0,?,0
COc1ccc(/C=N/n2c(-c3ccc(C)cc3)n[nH]c2=S)cc1OC,0,7.9µM,0,-,0.4µM,0
COc1ccc(C2CC(=O)C(C(c3ccc(O)cc3)C3C(=O)CC(c4ccc(OC)cc4)CC3=O)C(=O)C2)cc1 (stereo unspecified),0,-,-,-,25µM,-
CCOc1ccc(NC(=O)CN(C)C(=O)c2ccc(NC3CC3)c([N+](=O)[O-])c2)cc1OCC,0,0,0,0,?,0
CCCCN(C)C(=O)c1nc2ccccn2c1CN1CCC[C@H]1C(=O)OC,0,39.8µM,0,0,0,0
C/C(CCc1ccc2c(c1)OCO2)=N\NC(=S)NC(C)C,?,0,0,0,?,0
O=C(c1ccccc1)c1ccc2n1CC[C@H]2C(=O)O,-,-,-,-,0[21.5 µM],-
O=C(/C=C/Nc1ccc(Nc2ccccc2)cc1)c1cccs1,13µM,?,?,0,4µM,?
COc1ccc(CNCc2ccc(C(F)(F)F)cc2)cc1OC,0,89µM,0,0,79µM,0
O=c1[nH]c(S)c(/C=C2\C=Nc3ccccc32)s1,11µM,?,?,0,14µM,0
COc1ccc(-c2ncccc2OC(=O)C23CC4CC(CC(C4)C2)C3)cc1OC,0,0,0,0,45µM,0
O=c1[nH]c(=O)c2nnc(N/N=C\c3ccc(O)cc3)nc2[nH]1,?,?,0,-65,11µM,-75
SMILES,BAZ2B block,JMJD2A Tudor inh,HP1b binding inh,CtBP-E1A inh,G9a inh,Six1-Eya2 inh
O=C(CCCn1c(=O)oc2ccccc21)Nc1ccccc1,0,0,0,0,0,0
C#CCOCCOCCOCCNc1nc(N2CCN(C(=O)[C@H]([C@@H](C)CC)n3cc([C@@H](N)Cc4ccc(O)cc4)nn3)CC2)nc(N2CCN(C(=O)[C@H](Cc3cc4ccccc4[nH]3)n3cc([C@@H](N)CC(C)C)nn3)CC2)n1,56.2µM,39.8µM,0,0,0[2.33 µM],0
COc1cccc(S(=O)(=O)N2CCN(c3nc(-c4cccs4)nc4ccccc34)CC2)c1,-,0,0,-,-,-
CC(C)n1c(=O)c2c(O)cc(=O)oc2c2ccccc21,0,50µM,0,0,0[0.0925 µM],0
O=C(c1cccs1)N1CCN(CCCc2ccccc2)CC1,79µM,3.2µM,45µM,0,32µM,0
CCN(CC)C(=O)C1CCCN(Cc2sccc2C)C1 (stereo unspecified),28µM,3.5µM,?,0,32µM,0
Cc1ccc(S(=O)c2snnc2C)cc1 (stereo unspecified),0,0,0,0,0,0
COc1ccc(CNC(=O)C[C@H]2C[C@H](C(=O)N3CCCCC3)[C@@]3(C)c4[nH]c5ccc(Cl)cc5c4CCN3C2=O)cc1OC,-,56µM,0,0,-,0
C#CCOCCOCCOCCNc1nc(N2CCN(C(=O)[C@H](CCC(=O)O)n3cc(C(N)CC(C)C)nn3)CC2)nc(N2CCN(C(=O)[C@H](Cc3cc4ccccc4[nH]3)n3cc(C(N)CC(C)C)nn3)CC2)n1 (stereo partly specified),50µM,?,0,0,?,0
Cc1cccc(CN2CCCC(C(=O)N3CCc4ccccc4C3)C2)c1 (stereo unspecified),50µM,0,0,0,13µM,0
NCCSSCCN,0,0,12.6µM,0,22.4µM,0
CC(C)C[C@@H](CN)NC(=O)c1nc[nH]c1C(=O)N[C@@H](C)C(=O)CNC[C@H](CC(C)C)NC(=O)c1nc[nH]c1C(=O)N[C@@H](Cc1ccccc1)C(=O)O,-,79µM,0,0,-,0
O=C(NCCCN1CCOCC1)c1ccc2c(=O)n(CCc3ccccc3)c(=O)[nH]c2c1,0,0,0,0,0[12.7 µM],0
COCCCNCCC(CCC(C)C)c1ccc2c(c1)OCO2 (stereo unspecified),?,20µM,?,0,?,0
COc1ccc2c(c1)c1c(c(=O)n(-c3ccccc3C)c(=O)n1CC(=O)N1CCCC1)n2C,0,0,0,-,0,-
CC(NC(=O)OC(C)(C)C)C(=O)NC(CCC(=O)OCc1ccccc1)C(N)=O (stereo unspecified),0,0,0,0,0,0
Cc1ccc(-c2c(C(=O)Nc3ccccc3C)c(C)[nH]c(=S)c2C#N)o1,79µM,0[11.4 µM],0,-,0,0
C[C@]1(OC(=O)/C=C/c2ccccc2)C[C@@H](O)[C@]2(O)C=CO[C@@H](O[C@@H]3O[C@H](CO)[C@@H](O)[C@H](O)[C@H]3O)[C@@H]21,0,0,0,0,18µM,0
CCn1c(=O)c(=O)n(CC)c2cc(N3CCCCC3)c(NC(=O)c3ccc(OC)c(OC)c3)cc21,0,0,0,-,0,-
COc1ccc(Cc2n[nH]c(=S)n2C)cc1Br,0,20µM,0,0,?,0
Cc1ccc(N/C=C/C(=O)c2cccs2)cc1C,0,0,0,0,0,0
CCOc1ccc(CC(=O)NNC(=S)NCCc2ccccc2)cc1,0,0,0,0,-,0
Nc1nc2sc3c(c2cc1C(=O)NCC(=O)O)CCCC3,0,0,0,0,?,0
Fc1ccc([C@@H]2Nc3ccccc3[C@@H]3C=CC[C@@H]32)cc1,0,?,0,-,2.2µM,-
CCOC(=O)c1cnc2ccc(Br)cc2c1NCCCN1CCOCC1,0,0,0,0,?,0
COc1cc(OC)c2ccc(=O)oc2c1C(CCN1CCCC(C)C1)c1ccc(N(C)C)cc1 (stereo unspecified),?,35µM,0,0,?,0
